Compound activity (PubChem)
Htt clearance = compounds clearing mutant huntingtin protein | HeLa Exon1htt(103Q)mCFP, aggregate imaging; zero = plate's median compound well | inhibition, % at 1.5 µM | AID 853 | hit rate 0.42% among 47,000;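 active = inhibition of aggregate fluorescence above about 70%, also judged a hit by eye on the cell image, limit read from the data, passing the limit was not always enough; inconclusive = no rule stated for this call; inactive = not judged a hit on image review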;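 note: cells exposed to compound for three days before fixation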
SKBR3 24h inh = SK-BR-3 proliferation inhibitors; SK-BR-3 viability, CellTiter-Glo ATP luminescence, 24 h; active compounds read low; viability, % at 10 µM; hit rate 0.47% among 41,000; AID 847;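 active = viability at or below the median of all test compounds minus 3 SD, in both replicates if run twice, cut at about 45% in these data; inconclusive = duplicate replicates that disagree with each other; inactive = viability above that cutoff in every replicate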
WNV NS2B-NS3 inh = WNV NS2B-NS3 proteinase inhibition; WNV NS2B-NS3 protease, fluorogenic substrate Ex360/Em465; active compounds read low; hit rate 0.18% among 65,000; z-score (concentration not given with the values); AID 577; P06935; in the data active = z-score below about -3
Target sequence (P06935 1371-1501 limits assumed): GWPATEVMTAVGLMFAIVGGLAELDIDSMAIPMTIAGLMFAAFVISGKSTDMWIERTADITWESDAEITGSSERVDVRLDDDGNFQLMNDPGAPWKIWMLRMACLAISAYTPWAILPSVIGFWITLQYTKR
Target sequence (P06935 1502-1679 limits assumed): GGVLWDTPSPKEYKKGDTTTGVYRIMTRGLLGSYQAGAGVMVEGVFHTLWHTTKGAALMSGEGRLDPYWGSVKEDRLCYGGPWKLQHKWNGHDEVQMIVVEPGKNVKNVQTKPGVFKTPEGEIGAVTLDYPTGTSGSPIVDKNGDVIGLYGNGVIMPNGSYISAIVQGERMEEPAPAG
Numbers stand for hits; . = inactive; ? = inconclusive; / = no result given. Rows were chosen to be rich in hits. Some 0.64% of all compounds tested hit in one or more screens of this group.

SMILES | Htt clearance | SKBR3 24h inh | WNV NS2B-NS3 inh
COC(=O)c1c(NC(=O)CC2NCCNC2=O)sc2c1CCCC2 (centres undefined) | . | . | .
COc1ccccc1-n1c(SCC(=O)N2CCOCC2)nc(O)c(Cc2ccccc2)c1=O | . | . | -8.6
CCCn1c(Nc2nc3ccccc3n2C)nc2ccccc21 | . | 9.8 | .
COc1ccc2[nH]c(C(=O)O)c(NS(=O)(=O)c3ccc(Cl)s3)c2c1 | . | . | .
O=C1c2ccccc2C(=O)N1CCc1nc2ccccc2c(=O)n1CCCn1ccnc1 | . | . | .
COc1ccccc1NC(=O)Cn1nnc(-c2ccccc2NC(=O)c2ccco2)n1 | / | . | .
CCCn1nnc(NC(=O)c2cc(Br)cc(Br)c2OC)n1 | . | . | .
Nc1ccc(C(=O)Nc2ccco2)cc1 | . | / | /
COC(=O)/C(=C1/Oc2cc(C)oc(=O)c2S1)C(F)(F)F | / | 38 | .
O=C(NCc1ccc2c(c1)OCO2)C1CCCN1C(=O)Nc1cccc(Cl)c1 (centres undefined) | . | 33.7 | .
Cc1ccccc1N1C(=O)CC(Sc2nnc(-c3ccccc3)o2)C1=O (centres undefined) | / | 4.5 | .
O=C(NCCc1nc2ccccc2[nH]1)c1ccco1 | . | . | .
COCc1nnc(NC(=O)c2ccc(S(=O)(=O)N3CCCCCC3)cc2)o1 | . | . | .
O=C(CN1C(=O)COc2ccccc21)N(Cc1cccnc1)Cc1ccccc1F | . | . | .
CCCSc1nc2c(=O)[nH][nH]c(=O)c2n1Cc1ccccc1 | . | / | /
Cc1cc(C)c2nc(C(F)(F)F)nc(NCCCN3CCOCC3)c2c1 | . | / | /
CCNc1nc(NC(C)C)nc(NS(=O)(=O)c2ccc(Cl)cc2)n1 | . | 42 | .
COc1cccc(NC(=O)CSc2nc3n[nH]c(C)c3c(=N)n2-c2cccc(OC)c2)c1 | ? | . | -3.1
O=C(NCc1ccc2c(c1)OCO2)C1CCN(C(=O)Nc2ccc(Cl)cc2)CC1 | . | . | .
COc1ccc(-c2nnc(SCC(=O)NC(=O)NCc3ccco3)o2)cc1 | . | . | .
CN1C(=O)N(CN2CCCCC2)C2C1N(C)C(=O)N2CN1CCCCC1 (centres undefined) | . | . | -11.6
CC(C(=O)N1CCN(c2ccc(Cl)cc2)CC1)c1ncc(C(F)(F)F)cc1Cl (centres undefined) | . | / | /
CCOC(=O)C(C)n1cnc2c(cnn2-c2ccc(Cl)cc2)c1=O (centres undefined) | / | / | .
COc1ccc(-n2c(SCC(=O)Nc3cc(C)on3)nc3c(c2=O)SCC3)cc1 | / | / | .
C=CCNC1=C(Cl)C(=O)N(c2ccccc2Cl)C1=O | . | . | .
SMILES | Htt clearance | SKBR3 24h inh | WNV NS2B-NS3 inh
Oc1c(CN2CCc3ccccc3C2)cc(Cl)c2cccnc12 | / | / | .
CC(C)(C)C(=O)NC1CCN(S(=O)(=O)c2cccc(C(F)(F)F)c2)CC1 | / | 23.1 | .
CCOc1ccc(-c2n[nH]c(C)c2Oc2ccc(OC)cc2)c(O)c1 | . | . | .
COc1cccc(Oc2cncnc2-c2ccc(OC)cc2O)c1 | 73 | . | .
CC1Cc2cc(/C(O)=C3\C(=O)C(=O)N(CCN(C)C)C3c3ccccc3F)ccc2O1 (centres undefined) | 80.4 | . | .
COc1cccc(N(C(=O)Cn2nnc3ccccc32)C(C(=O)NCc2ccco2)c2cccnc2)c1 (centres undefined) | / | . | .
CN1C(=O)N2CN(C3CCCCC3)CN3C(=O)N(C)C1C23 (centres undefined) | / | . | .
COC(=O)c1ccccc1NC(=O)C1CC(=O)N(c2ccccc2)C1 (centres undefined) | . | / | .
CCOc1ccc(OCC)c(NC(=O)Nc2ccc3c(c2)N(C)C(=O)CS3)c1 | . | / | /
Cc1cc(NC(=O)C2COc3ccccc3O2)no1 (centres undefined) | / | / | .
O=C(Nc1c(-c2ccccc2)nc2sccn12)c1ccccc1 | / | / | .
CC12CCC(C(=O)NCc3ccccc3)(OC1=O)C2(C)C (centres undefined) | / | . | .
CCCCCn1c2nc3ccccc3nc2c2c(=O)n(CC3CCCO3)c(C)nc21 (centres undefined) | / | . | .
N#Cc1c(-c2cccnc2)c2c([nH]c1=S)CCCC2 | . | / | .
COc1ccc(-c2c3c([nH]c(=S)c2C#N)CCC3)cc1 | 71 | . | .
O=C1CC(Sc2nnc(-c3ccccc3)o2)C(=O)N1c1ccccc1 (centres undefined) | . | . | .
Cc1sc2c(c1C)c(=O)n(-c1ccccc1)c1nnc(C)n21 | . | / | .
CCCn1c(NC(=O)c2ccccc2)nc2ccccc21 | . | . | .
COc1ccc(NC(=O)Cn2nnc(-c3ccccc3NC(=O)c3ccco3)n2)cc1 | . | 28.4 | .
COc1ccc(CCNC(=O)CSc2nnc(CNc3ccc(Cl)cc3)o2)cc1OC | . | . | .
CCCCNc1nc(-c2ccccc2)cc(C(F)(F)F)c1C(N)=O | . | / | /
COC(=O)c1c(NC(=O)C2CC2)sc2c1CCCC2 | . | / | -3.62
COc1ccc(NC(=O)CNS(=O)(=O)c2cccc3nonc23)c(OC)c1 | / | . | .
CCCn1c(SCC(=O)NCc2ccco2)nc2c1c(=O)n(C)c(=O)n2C | / | . | .
CCNc1nc(NC(C)C)nc(NS(=O)(=O)c2ccc(N)cc2)n1 | . | / | /
SMILES | Htt clearance | SKBR3 24h inh | WNV NS2B-NS3 inh
CS(=O)(=O)c1nc(-c2cccs2)cc(C(F)(F)F)n1 | . | 21.8 | .
N=c1n(CCN2CCCCC2)c2ccccc2n1CC(O)c1cccc(Br)c1 (centres undefined) | . | 43.6 | .
Oc1c(CN2CCCCC2)cc(Br)c2cccnc12 | . | 39.5 | .
O=C(CCc1ccccc1)Nc1nc2n(n1)C(c1ccc(Cl)cc1)CC(=O)N2 (centres undefined) | . | . | -3.35
Cc1cc(NC(=O)CSc2nc3c(c(=O)n2-c2ccc(Br)cc2)SCC3)no1 | / | 39.7 | .
COC(=O)c1cc(NC(=O)c2c(Cl)nc3sccn23)cc(C(=O)OC)c1 | . | 26 | .
CCc1c(O)nc(SCC(=O)N2CCOCC2)n(-c2ccccc2)c1=O | . | / | .
N=c1sccn1CC(=O)Nc1ccccc1-c1ccccc1 | / | 33 | .
O=S(=O)(N/N=C/c1ccc(Cl)cc1)c1ccc(Cc2ncc(C(F)(F)F)cc2Cl)s1 | . | / | /
O=C(O)CCS(=O)(=O)c1nc(-c2cccs2)cc(C(F)(F)F)n1 | . | / | /
COCCn1c(SCC(=O)NCc2ccc3c(c2)OCO3)nnc1-c1c[nH]c2ccccc12 | / | / | .
CCOc1ccc(-n2c(Cc3ccccc3)nnc2SCc2c(C)noc2C)cc1 | . | / | .
O=S(=O)(c1ccccc1Cl)N1CCCC(c2nc(-c3cccnc3)no2)C1 (centres undefined) | / | . | .
COCCN(CCOC)S(=O)(=O)c1ccc(C(=O)Nc2nc(C)c(C(C)=O)s2)cc1 | / | . | .
O=C(Nc1cccc2nsnc12)C1CC(=O)N(c2ccccc2)C1 (centres undefined) | . | 42 | .
CCN(c1cccc(C)c1)S(=O)(=O)c1cnc[nH]1 | . | / | /
Cn1c(CNC(=O)Nc2cccc(Cl)c2)nnc1SCc1ccccc1 | / | . | .
CNc1nc(SCc2ccc(C)cc2)nc2c1CCCC2 | . | / | /
CC1CCCC(NC(=O)CN(C)S(=O)(=O)c2cccc3cccnc23)C1C (centres undefined) | . | / | .
Cc1ccc2cc(C(=O)O)c(C)nc2c1 | . | / | /
CCSc1nnc(NC(=O)COc2ccc3ccccc3c2)s1 | . | / | /
COc1ccc2[nH]c(C(=O)O)c(CCNC(C)=O)c2c1 | / | / | -4.12
COc1cc2[nH]c(=O)n(CCC(=O)N3CCN(c4cccc(C)c4C)CC3)c(=O)c2cc1OC | . | 4.9 | .
